Laboratory results: PubChem BioAssay (NCI)
About 83,000 compounds went through this panel and 20% of them were active in at least one assay; those are over-represented in the sample as a whole.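 Plates (96-well) were seeded with cells, treated with compound at one concentration, and incubated for 48 hours before percent growth was determined.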 A number with no mark means an inactive call. The source made the active and inactive calls. How the source made its calls: active means growth percent below 10; inactive means the rest.

Assays:
Assay in all cases: NCI-60 one-dose screen, 48 h (100 = growth as untreated, 0 = no growth, -100 = all killed)
[1] = tested on: K-562 leukemia; settings: 10 µM unless noted
[2] = tested on: MALME-3M melanoma; settings: 10 µM unless noted
[3] = tested on: MDA-MB-231 breast; settings: 10 µM unless noted
[4] = tested on: RXF 393 renal; settings: 10 µM unless noted
[5] = tested on: SF-268 CNS; settings: 10 µM unless noted
[6] = tested on: SF-295 CNS; settings: 10 µM unless noted
[7] = tested on: SF-539 CNS; settings: 10 µM unless noted
[8] = tested on: UACC-257 melanoma; settings: 10 µM unless noted
[9] = tested on: M14 melanoma; settings: 10 µM unless noted
[10] = tested on: HT29 colon; settings: 10 µM unless noted
[11] = tested on: SNB-75 CNS; settings: 10 µM unless noted
[12] = tested on: SNB-19 CNS; settings: 10 µM unless noted
[13] = tested on: U251 CNS; settings: 10 µM unless noted
[14] = tested on: PC-3 prostate; settings: 10 µM unless noted
[15] = tested on: SK-MEL-5 melanoma; settings: 10 µM unless noted
[16] = tested on: UACC-62 melanoma; settings: 10 µM unless noted
[17] = tested on: LOX IMVI melanoma; settings: 10 µM unless noted
[18] = tested on: SK-MEL-28 melanoma; settings: 10 µM
[19] = tested on: SK-MEL-2 melanoma; settings: 10 µM unless noted
[20] = tested on: HCT-15 colon; settings: 10 µM unless noted

SMILES | growth [1] | growth [2] | growth [3] | growth [4] | growth [5] | growth [6] | growth [7] [%] | growth [8] | growth [9] | growth [10] [%] | growth [11] [%] | growth [12] [%] | growth [13] | growth [14] [%] | growth [15] | growth [16] [%] | growth [17] | growth [18] | growth [19] | growth [20]
COc1ccc(Cn2cc(Cn3cc(C=C4C(=O)NC(=O)NC4=O)c4ccccc43)nn2)cc1 | 50.4% | 85.5% | -96.3% (active) | 77.9% | 83.3% | 77.1% | 88.3 | 96.4% | 82.4% | 117 | 78.1 | 90.4 | 92.3% | 84.8 | 60.7% | 64.6 | 79.4% | 102% | 85.8% | –
CN(C)CCCNCc1ccc(-c2ccc(F)c(Cl)c2)o1 | -19% (active) | -57.7% (active) | 13.4% | 16% | 53.3% | -18.3% (active) | 60.8 | -5.97% (active) | -80.9% (active) | – | 40.5 | 73.6 | -29.8% (active) | 38.7 | 6.38% (active) | 20.1 | -90.1% (active) | -86.9% (active) | -14.8% (active) | 1.01% (active)
COc1ccc(C2C3=C(COC3=O)N(CCO)c3cc4c(cc32)OCCO4)cc1 (centres undefined) | 53.1% | 103% | 91.2% | 75.5% | 86.5% | 55.8% | 83.1 | 69% | 77.7% | – | 60.4 | 81.2 | 87% | 72.9 | 60.8% | 72.4 | 77.4% | – | 95% | 65.6%
CC(C)[C@H](NC(=O)Cn1cc(C(=O)O)nn1)C(=O)O | 118% | 101% | 97.6% | 112% | 115% | 93% | 105 | 99.6% | 108% | – | 104 | – | 100% | 94.1 | 98.6% | 103 | – | 111% | 127% | 100%
CC1=C(C(=O)OCC2CCN(C(=O)OC(C)(C)C)CC2)[C@@H](c2cccc(C#N)c2)C2=C(CC(C)(C)CC2=O)N1 | 25.5% | 48.5% | 61.1% | 71% | 50.5% | 27.5% | 41.7 | 61.4% | 35.7% | 18.3 | 56.9 | 43 | 41.4% | 48 | 3.59% (active) | 43 | 9.5% (active) | 61.3% | 70.4% | –
CCOC(=O)C1(C(=O)OCC)N=C(c2ccccc2)C=C1c1ccccc1 | 65.2% | 86.4% | 96.3% | 74.9% | 92.6% | 84.9% | 94 | 92.1% | 90.5% | – | 81.2 | 95.4 | 83.3% | 83.8 | 90.1% | 82 | 94.9% | 105% | 82.8% | 96.5%
C=C[C@@H]1CCC/C=C/[C@@H]2C[C@H](O)C[C@H]2[C@H](O)/C=C/C(=O)O1 | 11.4% | -12.5% (active) | -47.9% (active) | -5.1% (active) | 8.16% (active) | 14.6% | 30.3 | 33.5% | 21% | – | 33.8 | 33.4 | 25.3% | 30.3 | -90.1% (active) | 22.1 | -63.6% (active) | 6.18% (active) | -1.5% (active) | 11.6%
COC(=O)/C(CCC=C(C)C)=C1\[C@@H](OC(C)=O)C[C@@]2(C)[C@H]1C[C@@H](O)[C@H]1[C@@]3(C)CC[C@H](NC(=O)c4cnccn4)[C@@H](C)[C@@H]3CC[C@@]12C | 85.5% | 100% | 96.5% | 107% | 94.8% | 103% | 105 | 110% | 99.8% | 99 | 86.3 | 96.5 | 98.3% | 86.2 | 96.5% | 86.6 | 93.5% | 111% | 118% | –
